Structures are written as SMILES. Inconclusive results are not listed. Where a call stands in place of a potency, no number is given. Active and inactive are the calls of the source. Calls come from the whole dose curve; as a rule, active = well fitted cell-killing curve with a large enough effect; inconclusive = small, poorly fitted or top-dose-only effect, or effect the other way; inactive = no such curve, though single readings can be large or run the other way.
Potency is the fitted concentration of half-maximal effect.

A short description of the assay: qHTS of pediatric cancer cell lines to identify multiple opportunities for drug repurposing: Confirmatory screen for SJ-GBM2 cells (AID 1347116).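 Note: 48 hour compound exposure; nearly all actives have a fitted effect of over 60% in size.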 As to conditions: SJ-GBM2 glioblastoma cells, viability; series mostly up to 45.9 µM. From the text:
Drug repurposing or repositioning has been offered as a strategy for drug development in oncology programs. This approach has special potential for childhood cancers and other rare or orphan diseases, where the expected return on new drug development has been a disincentive to pharmaceuticals.
In this project we exploit the poly-pharmacology of drugs to discover new indications via phenotypic screening of a panel of 19 well-characterized cell lines derived from solid tumors seen in children and adolescents. The goal is to identify approved drugs with previously unrecognized anticancer properties that has the potential to reveal new mechanisms and biological processes involved in carcinogenesis or drug resistance. We employed a titration-based paradigm (quantitative high-throughput screening or qHTS), where all compounds were tested at multiple concentrations for their effect on cell viability. Concentration-response curves (CRCs) were derived directly from the primary screen, and both potency and efficacy values were used to identify compounds with robust bioactivity profiles. We screened the NIH Chemical Genomics Center (NCGC) Pharmaceutical Collection (NPC) and Mechanism Interrogation Plate (MIPE) small molecule collections of approved and investigational compounds against these cell lines; and measured metabolically active cells after 48 hours of compound treatment as a proxy for cell viability.
Assay Submitter: Nathalia J. Martinez, National Center for Advancing Translational Sciences, National Institutes of Health, Rockville, MD, USA; email: natalia.martinez@nih.gov
[1] Shen, M et al. Quantitative high-throughput phenotypic screening of pediatric cancer cell lines identifies multiple opportunities for drug repurposing. Oncotarget 2017 Dec 19;9(4):4758-4772. PMID 29435139.
The cells were obtained from University of North Carolina (UNC), Pediatric Preclinical Testing Program (PPT), and Coriell Institute (CI).
qHTS cell viability assay:
Cells were assayed in growth media at a density of 500-1,000 cells/well. Five microliters of cells were dispensed into 1,536-well, white, solid-bottom, TC-treated plates (Greiner Bio One) using a multidrop dispenser and incubated at 37 degrees C, 5% CO2, under a humidified atmosphere for 5 hours. Twenty-three nanoliters of compounds and controls (neutral control DMSO or positive control bortezomib at final concentration of 2.3 µM) were subsequently transferred by Kalypsys pintool. For primary screens, the MIPE collection was tested at 11-point dilutions (final concentrations range from 0.78 nM to 46 µM) and the NPC collection at 8-point dilutions (final concentrations range from 0.59 nM to 46 µM). Compounds tested in follow-up screens were assayed at 11-point dilutions. Cells were incubated for 48 hours, followed by addition of 3 uL of CellTiter-Glo (Promega). After a 15 min incubation at room temperature, samples were analyzed for luminescence intensity using a ViewLux High-throughput CCD imager equipped with clear filters.
Take `Cc1cc(C2CCCCC2)n(O)c(=O)c1`: the Potency entry was “inactive”.
Then `C[C@]12CCC(=O)C=C1CC[C@@H]1[C@H]2[C@@H](O)C[C@@]2(C)[C@H]1CC[C@]2(O)C(=O)CO`, with “inactive”; and `COc1cc(C(C)=O)ccc1OCCCN1CCC(c2noc3cc(F)ccc23)CC1`, with “inactive”.
To `CCOc1cc(CC(=O)N[C@@H](CC(C)C)c2ccccc2N2CCCCC2)ccc1C(=O)O` belongs “inactive”.
Turning to `Nc1nc(OCc2ccccc2)c2[nH]cnc2n1`, the Potency result is “inactive”.
On to `CN(C)c1ccc(O)c2c1C[C@H]1C[C@H]3[C@H](N(C)C)C(=O)C(C(N)=O)=C(O)[C@@]3(O)C(=O)C1=C2O`, for which the Potency result was “inactive”.
As for `Clc1ccc(C(Cn2ccnc2)OCc2ccc(Sc3ccccc3)cc2)c(Cl)c1` (stereo not drawn), the Potency entry was “inactive”.
For `CC(C)C[C@H](NC(=O)[C@H](Cc1ccccc1)NC(=O)c1cnccn1)B(O)O`, the Potency was 32.9 nM (active).
Then `Nc1ncn([C@H]2C[C@H](O)[C@@H](CO)O2)c(=O)n1`, with “inactive”.
On to `CC[C@]1(O)C[C@H]2CN(CCc3c([nH]c4ccccc34)[C@@](C(=O)OC)(c3cc4c(cc3OC)N(C=O)[C@H]3[C@@](O)(C(=O)OC)[C@H](OC(C)=O)[C@]5(CC)C=CCN6CC[C@]43[C@@H]65)C2)C1`, for which the Potency is 185 nM (active).
Then `O=C(NCC1CCCCN1)c1cc(OCC(F)(F)F)ccc1OCC(F)(F)F` (stereo not drawn), with “inactive”; and `CCN(CC)CCOc1ccc(Nc2ncc3cc(-c4c(Cl)cccc4Cl)c(=O)n(C)c3n2)cc1`, with 2330 nM (active); and `Cc1c(C(=O)NN2CCCCC2)nn(-c2ccc(Cl)cc2Cl)c1-c1ccc(Cl)cc1`, with “inactive”.
To `CCCCc1ccc2nc(NC(=O)OC)[nH]c2c1` belongs 3290 nM (active).
On to `Clc1ccc(C(Cn2ccnc2)OCc2ccsc2Cl)c(Cl)c1` (stereo not drawn), for which the Potency result was “inactive”.
Consider `CCN(CC)C(=S)SSC(=S)N(CC)CC`, for which the Potency was 1310 nM (active).
As for `O=C1c2c(O)cc(O)cc2OC(c2ccc(O)c(O)c2)C1O` (stereo not drawn), the Potency entry is “inactive”.
As for `Oc1ccc(-c2nc(-c3ccc(F)cc3)c(-c3ccncc3)[nH]2)cc1`, the Potency is 2330 nM (active).
To `CCCOc1ccc2nc(NC(=O)OC)[nH]c2c1` belongs 1470 nM (active); to `Cc1nc(Nc2ncc(C(=O)Nc3c(C)cccc3Cl)s2)cc(N2CCN(CCO)CC2)n1`, “inactive”.
Then `Nc1ccn([C@@H]2O[C@H](CO)[C@@H](O)C2O)c(=O)n1` (stereo partly drawn), with “inactive”; and `Cc1ccc(NC(=O)c2ccc(CN3CCN(C)CC3)cc2)cc1Nc1nccc(-c2cccnc2)n1`, with “inactive”; and `CN(C)c1ccc2nc3ccc(=[N+](C)C)cc-3sc2c1`, with 1470 nM (active).

These data come from PubChem BioAssay (NCATS).
